# Efflux pump inh: antifungal efflux pump inhibition, Nile Red retention; inhibition, % at 10 µM; hit rate 0.44% among 330,000; AID 485275; S. cerevisiae Candida pump triplex;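 active means plate passing quality check with inhibition over a set limit, or well fluorescence over plate mean plus 4 SD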;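 further: Nile Red retained in pooled yeast measured as flow cytometry median fluorescence; 0% = buffer negative control and 100% = Enniatin B positive control; higher means more Nile Red kept so more efflux inhibition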
# SKN-1 inh: C. elegans SKN-1 inhibition | C. elegans VP596 Pgst-4::GFP/RFP ratio, acrylamide-induced, 24 h | inhibition, % at 21.8 µM | hit rate 0.49% among 360,000 | AID 624304;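 active means interference check ratio from 0.5 to 1.5 plus GFP to RFP signal ratio inhibition reaching or exceeding a fixed threshold, cut at about 30% in these data, passing the limit was not always enough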
# SUMO Mot1 rescue: inhibitors of SUMOylation pathway: yeast Mot1-301 growth rescue; S. cerevisiae Mot1-301 growth rescue, ATP luminescence, 38.5C; percent above DMSO median, 100 means doubled; hit rate 1% among 320,000; growth rescue, % at 18.8 µM;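 active means every valid replicate shows activation above 250% relative to neutral control wells; inactive means the rest, any valid replicate at or below 250%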;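 further: OY570 slx delta 5 strain wells were the positive control but not used for scaling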
# HGIII-sPLA2 inh: Inhibits HGIII-sPLA2 liposome hydrolysis, primary screen | QFRET BODIPY PC-A2 liposome hydrolysis, fluorescence | hit rate 0.56% among 370,000 | Q9NZ20 | inhibition, % at 12.2 µM;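 active means inhibition above mean plus 3 SD of compounds lying within the high and low control bounds, cut at about 19% in these data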;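 further: 0% = median of test compound wells and 100% = no enzyme DMSO wells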
# Target sequence (Q9NZ20 whole entry, looked up): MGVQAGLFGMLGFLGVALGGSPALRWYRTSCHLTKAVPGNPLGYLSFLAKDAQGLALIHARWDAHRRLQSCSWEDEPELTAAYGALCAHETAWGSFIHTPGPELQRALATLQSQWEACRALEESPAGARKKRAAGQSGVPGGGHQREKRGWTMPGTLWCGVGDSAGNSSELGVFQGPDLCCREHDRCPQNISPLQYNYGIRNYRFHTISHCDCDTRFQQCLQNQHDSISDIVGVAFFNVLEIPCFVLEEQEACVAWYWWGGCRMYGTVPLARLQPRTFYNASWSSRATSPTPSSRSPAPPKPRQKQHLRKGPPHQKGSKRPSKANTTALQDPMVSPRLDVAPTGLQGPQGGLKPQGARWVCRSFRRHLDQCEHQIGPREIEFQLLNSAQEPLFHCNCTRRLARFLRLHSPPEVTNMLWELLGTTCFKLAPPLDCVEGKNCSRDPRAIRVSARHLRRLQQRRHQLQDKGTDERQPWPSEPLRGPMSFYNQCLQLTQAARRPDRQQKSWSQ
# Yeast Mot1 SUMO: inhibits SUMO pathway, affecting Mot1-301 yeast growth; shares compounds with SUMO Mot1 rescue; AID 493004; growth activity, percent, % at 42 µM; 2,300 tested, under 10 active; S. cerevisiae Mot1-301 galactose growth, ATP luminescence, 24 h; -100 = growth of slx-deleted rescue strain;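 active means Signal drops as the depositor expects, and the fitted half-maximal dose is no more than ten times the top valid tested dose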;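 further: more negative values mean stronger growth rescue toward the control strain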
# Cmpd fluor yeast: flagged as fluorescent in efflux inhibitor counter-screen | shares compounds with Efflux pump inh | S. cerevisiae AD/pABC3, compound fluorescence, flow cytometry | fluorescence ratio to DMSO, % at 10 µM | hit rate 4% among 1,700;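 active means fluorescence ratio to DMSO above its plate's cutoff, the plate mean ratio plus 5 SD, cut at about 210% in these data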;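 further: unstained yeast with no Nile Red so the signal is compound autofluorescence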
# CaMdr1 efflux inh: blocks the Candida albicans Mdr1 efflux pump in yeast; hit rate 1% among 1,700; shares compounds with Efflux pump inh; S. cerevisiae AD/CaMDR1, Nile Red efflux, flow cytometry; AID 588518; inhibition, % at 10 µM; in the data active means inhibition above about 26%;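 further: 0% = DMSO vehicle and 100% = reference inhibitor; higher means more Nile Red retained so more efflux inhibition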
# CaCdr2 efflux inh: blocks the Candida albicans Cdr2 efflux pump in yeast | S. cerevisiae AD/CaCDR2, Nile Red retention, flow cytometry | Nile Red retention ratio vs DMSO, % at 10 µM | AID 588520 | shares compounds with Efflux pump inh | hit rate 4% among 1,700; in the data active means Nile Red retention ratio vs DMSO above about 190%;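 further: higher ratio means more blocking of Cdr2 efflux of the dye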
# Cdr1 pump inh: Candida Cdr1 efflux pump inhibition. shares compounds with Efflux pump inh. inhibition, % at 10 µM. hit rate 1% among 1,700. S. cerevisiae AD/CaCDR1, Nile Red efflux, flow cytometry;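 active means inhibition above the screen-wide mean plus twice its standard deviation, cut at about 32% in these data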
# hGIII sPLA2 conf: human GIII-sPLA2 inhibition, confirmation; shares compounds with HGIII-sPLA2 inh; recombinant hGIII-sPLA2, BODIPY PC-A2 QFRET fluorescence; inhibition, % at 12.2 µM; hit rate 34% among 2,000; AID 743280;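 active means mean inhibition across triplicates above the hit cutoff set in the earlier primary screen, cut at about 19% in these data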;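 further: 0% = enzyme with DMSO and 100% = DMSO wells lacking enzyme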
# 535nm interf: 535nm fluorescence interference, HGIII-sPLA2 counter-screen; shares compounds with HGIII-sPLA2 inh; BODIPY FL product fluorescence interference, QFRET; hit rate 8.5% among 2,000; inhibition, % at 12.2 µM;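 active means average inhibition above the solvent-only control mean plus 3 SD, cut at about 6% in these data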;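 further: 0% = DMSO with substrate plus product and 100% = DMSO with substrate alone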
# 535nm interf DR: counter-screen for HGIII-sPLA2 inhibitors: 535nm fluorescence interference, dose response. shares compounds with HGIII-sPLA2 inh. BODIPY FL product fluorescence interference, cell-free. IC50, µM. 240 tested, under 10 active;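 active means IC50 at or below 10 µM; inactive means IC50 above 10 µM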
# Numbers without * were called inactive; x = not tested or not shown; + = active, no number. Most compounds without a hit are left out; they make up all but 2.2% or so of the library.
SMILES,Efflux pump inh,SKN-1 inh,SUMO Mot1 rescue,HGIII-sPLA2 inh,Cmpd fluor yeast,CaMdr1 efflux inh,CaCdr2 efflux inh,Cdr1 pump inh,others
CC(C)Oc1ccc(-c2cc(C(=O)NCCN3CCOCC3)c3ccccc3n2)cc1,0,4,0,-6,96,0,103,0,
COc1cc2c(cc1OC)C(c1cc(OC)c(OC)c(OC)c1)NCC2 (configuration not stated),0.6*,7,-6,7,102,0,93,0,
CC(C)c1ccc(OCC(=O)NC2CCCC2)cc1,9.2*,14,45,3,113,0,110,0,
CN1/C(=C\C(=O)COC(=O)CNC(=O)c2ccccc2F)C(C)(C)c2ccccc21,0,11,-8,7,x,x,x,x,
Cc1ccc(C(=O)N2CCC3(CC2)Oc2ccc(Cl)cc2C(=O)C32CC(c3ccc(Cl)cc3)=NO2)s1 (configuration not stated),0,-6,-20,3,98,0,112,0,
CC(C)c1onc(C(=O)N(C)Cc2ccccc2)c1[N+](=O)[O-],0,0,726*,22*,x,x,x,x,Yeast Mot1 SUMO=0;hGIII sPLA2 conf=-5;535nm interf=1
COc1ccc(-c2cc(N3C(=O)Nc4ccccc4N3O)n[nH]2)cc1,6.5*,1,9,-2,98,0,100,0,
O=C(Cn1ncc2c([nH]c3ccccc32)c1=O)N1CCOCC1,0,9,1,2,x,x,x,x,
COc1cccc(NC(=O)N2CC[C@@H]3[C@H]2c2cc(-c4cccc(C#N)c4)ccc2N(C)[C@@H]3CO)c1,x,x,x,-7,x,x,x,x,
O=C(NC(=S)Nc1ccccc1N1CCCC1)c1ccc([N+](=O)[O-])cc1,0,4,407*,31*,x,x,x,x,Yeast Mot1 SUMO=0;hGIII sPLA2 conf=34*;535nm interf=4;535nm interf DR=>122
COC(=O)[C@]12C[C@H](CC(=O)NCCC(C)C)C(=O)N(Cc3ccccc3)C1=C[C@H](C1CCCC1)O[C@@H]2C,x,x,x,7,x,x,x,x,
O=C(NCCc1nc2ccccc2[nH]1)c1ccc(Br)o1,0,-3,-14,-1,x,x,x,x,
COc1ccc2c(c1)OC[C@H]1[C@H]2N2C(=O)c3cc(F)ccc3NC(=O)[C@@]2(C)[C@H]1c1ccccc1,0,30,+,35*,x,x,x,x,Yeast Mot1 SUMO=0;hGIII sPLA2 conf=7;535nm interf=-4
O=C(O)CNS(=O)(=O)Cc1ccccc1,0,-1,918*,20*,x,x,x,x,Yeast Mot1 SUMO=-1;hGIII sPLA2 conf=5;535nm interf=-6
COc1ccc(C(=O)Nc2nc(OCC(F)(F)F)cnc2/C=C\c2ccccc2)c(OC)c1,x,7,x,10,x,x,x,x,
CCOc1ccc(Cl)cc1CNCCCSc1nc(C)cc(C)n1,0,21,68,-16,x,x,x,x,
COc1ccc(OC)c(CN2C(=O)c3ccnn3CC2(C)c2nnnn2C2CCCC2)c1 (configuration not stated),x,x,x,3,x,x,x,x,
CC(C)CCN1C(=O)c2cccc3c(N)ccc(c23)C1=O,0.5*,-98,47,-113,335*,0,110,0,
O=C(NC(=S)Nc1ccc2ncccc2c1)c1ccccc1,0,-11,16,6,x,x,x,x,
Cc1cccc(C)c1NC(=O)C1C2C=CC(C2)C1C(=O)O (configuration not stated),0,13,-10,3,x,x,x,x,
